Measured values as given in paper PMC4336329 (PLoS ONE, 2015).
Hit rate of the full screen: of about 310,000 compounds, about 14,000 (4.5%) showed an effect of 50% or more. Effects have a minus sign here. This excerpt belongs to a sample that is enriched for strong results.

Each compound was assayed against human ether-à-go-go-related gene (hERG) potassium channel (human, UniProt Q12809) (assay: primary screen, population patch clamp on CHO cells stably expressing hERG; higher = less effect of the substance).
Chain of human ether-à-go-go-related gene (hERG) potassium channel (Q12809 whole entry, looked up): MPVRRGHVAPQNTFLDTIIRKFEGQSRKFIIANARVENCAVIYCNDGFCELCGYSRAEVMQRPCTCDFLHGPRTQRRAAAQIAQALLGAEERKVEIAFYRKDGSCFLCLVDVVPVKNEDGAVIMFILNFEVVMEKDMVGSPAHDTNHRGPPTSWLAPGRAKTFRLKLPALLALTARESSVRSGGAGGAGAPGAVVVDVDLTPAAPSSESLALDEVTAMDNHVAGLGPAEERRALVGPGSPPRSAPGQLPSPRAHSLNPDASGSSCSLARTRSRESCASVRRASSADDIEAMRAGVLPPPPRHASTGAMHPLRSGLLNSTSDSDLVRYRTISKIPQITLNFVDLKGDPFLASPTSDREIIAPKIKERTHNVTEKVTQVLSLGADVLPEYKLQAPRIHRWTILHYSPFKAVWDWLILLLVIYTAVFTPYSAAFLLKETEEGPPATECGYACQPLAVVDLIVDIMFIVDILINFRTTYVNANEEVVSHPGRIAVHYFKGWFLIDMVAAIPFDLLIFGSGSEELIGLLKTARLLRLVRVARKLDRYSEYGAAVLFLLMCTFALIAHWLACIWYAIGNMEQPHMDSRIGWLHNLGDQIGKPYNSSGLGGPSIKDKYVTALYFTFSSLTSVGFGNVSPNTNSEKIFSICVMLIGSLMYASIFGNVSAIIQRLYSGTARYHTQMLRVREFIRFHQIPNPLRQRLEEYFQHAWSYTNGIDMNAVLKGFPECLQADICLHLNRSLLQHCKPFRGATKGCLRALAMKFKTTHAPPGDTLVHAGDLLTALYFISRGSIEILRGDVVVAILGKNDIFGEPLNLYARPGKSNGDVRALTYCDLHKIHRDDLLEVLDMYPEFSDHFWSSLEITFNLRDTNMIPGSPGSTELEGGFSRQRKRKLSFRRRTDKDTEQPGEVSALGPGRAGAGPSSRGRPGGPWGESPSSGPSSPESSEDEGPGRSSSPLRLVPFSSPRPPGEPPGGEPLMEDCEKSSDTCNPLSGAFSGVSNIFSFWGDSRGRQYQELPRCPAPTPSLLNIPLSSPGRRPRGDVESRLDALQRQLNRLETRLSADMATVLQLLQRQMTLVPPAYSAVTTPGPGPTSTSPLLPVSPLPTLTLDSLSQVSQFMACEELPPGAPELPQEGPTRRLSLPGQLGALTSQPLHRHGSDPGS
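Note: peak tail current of the secondary pulse compared with the same well before compound.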

Row | SMILES | hERG current change (%, negative = inhibition) at 10uM [%]
1 | O=C(CSc1nnc(-c2cccnc2)n1Cc1ccccc1)NCc1ccco1 | -1.17
2 | CCCOC(=O)c1ccc(OCC(O)CN2CCN(C(=O)c3ccccc3)CC2)cc1.Cl (centres unmarked) | -73.7
3 | Cc1ccn2cc(CCNS(=O)(=O)c3ccc4ccccc4c3)nc2c1 | -39.6
4 | COc1ccc(NC(=O)CN(C)C(=O)Cc2c(C)nc3ccccc3c2C)cc1 | -46.1
5 | C/C(=N\OC(=O)c1c(-c2ccccc2Cl)noc1C)c1ccncc1 | -58.6
6 | O=C(c1cc2c(=O)oc3ccccc3c2s1)N1CCOCC1 | -0.51
7 | O=S(=O)(c1ccc(Nc2ccc(-c3ccc4c(c3)OCCO4)nn2)cc1)N1CCCC1 | 5.27
8 | CCC(C)NC(=O)C1CCN(CCCc2ccccc2)CC1.O=C(O)C(=O)O (centres unmarked) | -1.26
9 | COc1ccc(S(=O)(=O)NNC(=O)c2sccc2-n2cccc2)cc1 | 2
10 | COc1ccc(NC(=O)C2CCCN2S(=O)(=O)c2cccs2)c([N+](=O)[O-])c1 (centres unmarked) | -68.3
11 | CC1CCN(CCCOc2ccc(OCc3ccccc3)cc2)CC1.O=C(O)C(=O)O | -71.4
12 | COc1ccc(C(=O)N2CCN(C(=O)c3cc(OC)c(OC)c(OC)c3)CC2)cc1 | -17.4
13 | COc1cccc(C(c2nnnn2Cc2ccccc2)N2CCN(C3CCCC3)CC2)c1OC.Cl (centres unmarked) | -32
14 | FC(F)Oc1ccc(NC(=S)NCc2cccnc2)cc1 | -2.69
15 | Cn1c(SCCOc2ccc(F)cc2)nnc1-c1ccncc1 | -44.4
16 | Cc1ccc(-n2c(SCC(=O)NCc3ccco3)nnc2-c2cccnc2)c(C)c1 | -34.4
17 | OCC1(CCCc2ccccc2)CCN(Cc2ccc(F)cc2)CC1 | -72.9
18 | O=C(NC1CCSc2ccccc21)c1cccc([N+](=O)[O-])c1 (centres unmarked) | -21.1
19 | Cc1cccc(NC(=O)C2CCN(C(=O)c3ccccc3C)CC2)n1 | -17.6
20 | Cc1ncc(C[n+]2csc(CCOC(=O)CC34CC5CC(CC(C5)C3)C4)c2C)c(N)n1.Cl.[Cl-] | -4.79
21 | C[C@H](NC(=O)c1cc2cc(Cl)ccc2n1C)C(=O)N1CCC[C@H]1C(=O)O | 13.7
22 | Cc1cc2nc(-c3ccco3)cc(C(F)(F)F)n2n1 | -5.82

Row | SMILES | hERG current change (%, negative = inhibition) at 10uM [%]
23 | CCc1ccccc1OCC(=O)OCC(=O)c1c(N)n(C)c(=O)n(C)c1=O | -53.6
24 | CCN1CCN(C(c2cccnc2)c2cc(Cl)c3cccnc3c2O)CC1 (centres unmarked) | -72.4
25 | COc1cccc(CC2(CO)CCCN(Cc3ccc(OC)c(C)c3OC)C2)c1 (centres unmarked) | -77.6
26 | CC(C)NC(=O)c1ccc(S(=O)(=O)N(C)C)cc1 | 0.0301
27 | Cc1ccc(N2C(=O)CC(c3ccsc3)C3=C2CC(C)(C)CC3=O)cc1 (centres unmarked) | 3.75
28 | CN1CCN(c2oc(-c3ccccc3)nc2S(=O)(=O)c2ccc(Br)cc2)CC1 | -68.6
29 | Fc1ccccc1C1CCN(Cc2nc(CC3CC3)no2)C1 (centres unmarked) | 2.1
30 | Cc1ccc(C(=O)NCC2CCCN2S(=O)(=O)c2ccc(C)cc2)cc1 (centres unmarked) | -33.8
31 | Cc1cc2oc(=O)cc(C)c2cc1NC(=O)CCC(=O)O | 7.75
32 | C1CCC(C(CC2CCCCN2)C2CCCCC2)CC1.O=C(O)/C=C\C(=O)O (centres unmarked) | -22.6
33 | Cc1ccc(NC(=O)CCC(=O)N2CCOCC2)nc1 | 13
34 | Cn1c2c(c(=O)n(C)c1=O)C(c1ccc(Br)cc1)Nc1ccccc1O2 (centres unmarked) | -19.4
35 | O=C(C1CCN(c2ncnc3c2nc2n3CCCCC2)CC1)N1CCN(c2cccc(Cl)c2)CC1 | -36.7
36 | O=C1NC(=O)C(Nc2cccc3ccccc23)S1 (centres unmarked) | 7.89
37 | O=C(O)C(=O)O.O=[N+]([O-])c1ccc(OCCN2CCCCCC2)cc1 | -86.1
38 | O=[N+]([O-])c1ccc(Oc2cccc3cccnc23)c(Cl)c1 | -15.4
39 | O=C(NC1CCCC1)C(=O)N(Cc1cccnc1)C(C(=O)NC1CCCC1)c1ccco1 (centres unmarked) | 19.6
40 | CC(=O)Nc1ccc(N(C(=O)c2cnccn2)C(C(=O)NC2CCCCC2)c2ccc(F)cc2)cc1 (centres unmarked) | 0.645
41 | Cc1cc(C)c(CSc2ncc(-c3ccc([N+](=O)[O-])cc3)[nH]2)c(C)c1 | -10.2
42 | O=C(Nc1ccccc1Cc1ccccc1)c1ccccc1F | -4.48
43 | CN(Cc1cccc(Cl)c1Cl)c1ccc(S(=O)(=O)N2CCCCC2)cc1[N+](=O)[O-] | 5.82
44 | CCn1c(CN2CCN(Cc3ccc(C)cc3)C(CCO)C2)nc2ccccc21 (centres unmarked) | -74.7
